Four compounds from PubChem BioAssay (NCATS) can be followed below.

The assay addresses Cytochrome P450 2D6 (Homo sapiens) (UniProt P10635). Description: qHTS Assay for Inhibitors and Substrates of Cytochrome P450 2D6 (AID 891). Note: nearly all actives have a fitted effect of over 60% in size. Particulars: recombinant CYP2D6, luciferin-ME EGE luminescence; series mostly up to 57.1 µM. In a few lines: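 Human CYP2D6 (5 nM) with 30 uM Luciferin-ME EGE (at Km) in 100 mM KPO4, compound preincubated 10 min, then NADPH regeneration system for 60 min at room temperature. Luciferin read by luminescence; normalized to 1.43 uM quinidine.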
A general note: qHTS replaces the single test concentration by a dilution series.

Molecules are shown by their SMILES. Inconclusive results are not listed. Calls of active or inactive are those of the source. Calls come from the whole dose curve; as a rule, active = well fitted inhibition curve with a large enough effect; inconclusive = small, poorly fitted or top-dose-only effect; inactive = no such curve, though single readings can be large or run the other way.
Potency is the fitted concentration of half-maximal effect.

Sequence of Cytochrome P450 2D6 (Homo sapiens) (P10635 whole entry, looked up): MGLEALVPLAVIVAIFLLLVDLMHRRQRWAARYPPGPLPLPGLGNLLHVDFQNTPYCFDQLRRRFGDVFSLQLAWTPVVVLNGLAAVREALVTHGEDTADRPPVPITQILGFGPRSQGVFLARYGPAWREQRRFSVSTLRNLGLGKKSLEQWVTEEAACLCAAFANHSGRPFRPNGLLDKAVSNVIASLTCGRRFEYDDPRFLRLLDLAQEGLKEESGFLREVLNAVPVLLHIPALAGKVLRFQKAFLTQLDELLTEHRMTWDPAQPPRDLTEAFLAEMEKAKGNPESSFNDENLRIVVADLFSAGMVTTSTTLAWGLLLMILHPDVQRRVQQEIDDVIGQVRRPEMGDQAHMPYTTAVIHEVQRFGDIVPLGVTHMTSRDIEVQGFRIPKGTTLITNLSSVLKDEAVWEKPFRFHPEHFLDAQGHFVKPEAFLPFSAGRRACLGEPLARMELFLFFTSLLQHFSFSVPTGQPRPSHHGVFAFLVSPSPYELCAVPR

Turning to `Cc1ccccc1-c1nccc(NCc2cccs2)n1`, the Potency is 2510 nM (active).

Take `COc1ccc2[nH]cc(CCNc3ncnc4ccc(-c5cccnc5)cc34)c2c1`: the Potency is 7940 nM (active). For `FC(F)(F)c1ccccc1-c1ccc2ncnc(NCc3cccnc3)c2c1` the value was 1580 nM (active); for `c1csc(CNc2ccnc(-c3ccoc3)n2)c1`, 3160 nM (active).
